# Laboratory results reported in the supplement of paper PMC8728848.
# This is one part of a sample in which the strongest signals are shown more often than they occur.
# B1: OrysaEULS2 (Oryza sativa) (protein)
# chain: MVYCRANPNYAMTARNGAVVLAPANPKDEYQHWIKDMRWSTSIKDEEGYPAFALVNKATGQAIKHSLGQSHPVRLVPYNPEVMDESVLWTESRDVGNGFRCIRMVNNIYLNFDAFHGDKYHGGVRDGTDIVLWKWCEGDNQRWKIQPYYILEQKLISEEDLNSAVDHHHHHH
# Columns and labels:
# Assay in all cases: glycan array binding signal (z-score within array); higher = stronger binding
# Conditions in all cases: glycan notation: IUPAC condensed, linker removed
# [1] = biological target: Fuc(a1-2)Gal(b1-3)GalNAc(b1-3)Gal(a1-4)Gal(b1-4)Glc
# Summary of the method: (§1)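 The binding signal is a Z-score computed within each array and averaged over linkers. Arrays of the same protein sequence at different concentrations or buffers were also averaged together. Data originate from 3228 arrays in the Consortium for Functional Glycomics database, kept only where the protein sequence was available.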
# [2] = biological target: Fuc(a1-2)Gal(b1-3)[Fuc(a1-4)]GlcNAc(b1-2)Man(a1-3)[Fuc(a1-2)Gal(b1-3)[Fuc(a1-4)]GlcNAc(b1-2)Man(a1-6)]Man(b1-4)GlcNAc(b1-4)[Fuc(a1-6)]GlcNAc(b1-4)[Fuc(a1-6)]GlcNAc
# Summary of the method: as §1
# [3] = biological target: Fuc(a1-2)Gal(b1-4)GlcNAc(b1-3)[Fuc(a1-3)[Gal(b1-4)]GlcNAc(b1-6)]Gal(b1-4)Glc
# Summary of the method: as §1
# [4] = biological target: Fuc(a1-2)Gal(b1-4)GlcNAc(b1-6)GalNAc
# Summary of the method: as §1
# [5] = biological target: Fuc(a1-2)Gal(b1-4)[Fuc(a1-3)]GlcNAc
# Summary of the method: as §1
# [6] = biological target: Fuc(a1-2)Gal(b1-4)[Fuc(a1-3)]GlcNAc(b1-3)Gal(b1-4)[Fuc(a1-3)]GlcNAc(b1-3)Gal(b1-4)[Fuc(a1-3)]GlcNAc
# Summary of the method: as §1
# [7] = biological target: Fuc(a1-2)[Gal(a1-3)]Gal(b1-3)GalNAc(b1-3)Gal(a1-4)Gal(b1-4)Glc
# Summary of the method: as §1
# [8] = biological target: Fuc(a1-2)[Gal(a1-3)]Gal(b1-3)GlcNAc(b1-2)Man(a1-3)[Fuc(a1-2)[Gal(a1-3)]Gal(b1-3)GlcNAc(b1-2)Man(a1-6)]Man(b1-4)GlcNAc(b1-4)GlcNAc
# Summary of the method: as §1
# [9] = biological target: Fuc(a1-2)[GalNAc(a1-3)]Gal(b1-4)Glc
# Summary of the method: as §1
# [10] = biological target: Fuc(a1-2)[GalNAc(a1-3)]Gal(b1-4)GlcNAc
# Summary of the method: as §1
# [11] = biological target: Fuc(a1-3)[Gal(b1-4)]GlcNAc(b1-3)Gal(b1-4)[Fuc(a1-3)]GlcNAc
# Summary of the method: as §1
# [12] = biological target: Fuc(a1-3)[Gal(b1-4)]GlcNAc(b1-4)Gal(b1-4)[Fuc(a1-3)]GlcNAc(b1-4)Gal(b1-4)[Fuc(a1-3)]GlcNAc
# Summary of the method: as §1
# [13] = biological target: Fuc(a1-3)[Gal(b1-4)]GlcNAc(b1-6)[Gal(b1-3)GlcNAc(b1-3)]Gal(b1-4)Glc
# Summary of the method: as §1
# [14] = biological target: Fuc(a1-3)[Gal(b1-4)]GlcNAc(b1-6)[Neu5Ac(a2-3)Gal(b1-3)]GalNAc
# Summary of the method: as §1
# [15] = biological target: Gal(a1-3)Gal(b1-3)GlcNAc(b1-2)Man
# Summary of the method: as §1
# [16] = biological target: Gal(a1-3)Gal(b1-3)GlcNAc(b1-3)GalNAc
# Summary of the method: as §1
# [17] = biological target: Gal(a1-3)Gal(b1-4)[Fuc(a1-3)]GlcNAc
# Summary of the method: as §1
# [18] = biological target: Gal(a1-4)Gal(b1-3)GlcNAc(b1-2)Man(a1-3)[Gal(a1-4)Gal(b1-3)GlcNAc(b1-2)Man(a1-6)]Man(b1-4)GlcNAc(b1-4)GlcNAc
# Summary of the method: as §1
# Gal(b1-2)Gal = biological target: Gal(b1-2)Gal
# Summary of the method: as §1
# [19] = biological target: Gal(b1-3)GlcNAc(b1-3)GalNAc
# Summary of the method: as §1
# [20] = biological target: Gal(b1-3)GlcNAc(b1-6)GalNAc
# Summary of the method: as §1
# [21] = biological target: Gal(b1-3)[Fuc(a1-4)]GlcNAc
# Summary of the method: as §1
# [22] = biological target: Gal(b1-3)[Neu5Ac(a2-6)]GlcNAc(b1-6)Gal(b1-4)Glc
# Summary of the method: as §1
# [23] = biological target: Gal(b1-4)GalNAc(a1-3)[Fuc(a1-2)]Gal(b1-4)GlcNAc
# Summary of the method: as §1
# [24] = biological target: Gal(b1-4)GlcNAc(b1-2)Man(a1-3)[GlcNAc(b1-2)Man(a1-6)]Man(b1-4)GlcNAc(b1-4)GlcNAc
# Summary of the method: as §1
# [25] = biological target: Gal(b1-4)GlcNAc(b1-2)Man(a1-6)[Man(a1-3)]Man(b1-4)GlcNAc(b1-4)GlcNAc
# Summary of the method: as §1
# [26] = biological target: Gal(b1-4)GlcNAc(b1-2)[Gal(b1-4)GlcNAc(b1-6)]Man(a1-6)[Gal(b1-4)GlcNAc(b1-2)Man(a1-3)]Man(b1-4)GlcNAc(b1-4)GlcNAc
# Summary of the method: as §1
# [27] = biological target: Gal(b1-4)GlcNAc(b1-3)Gal(b1-4)GlcNAc(b1-2)Man(a1-3)[Gal(b1-4)GlcNAc(b1-3)Gal(b1-4)GlcNAc(b1-2)Man(a1-6)]Man(b1-4)GlcNAc(b1-4)[Fuc(a1-6)]GlcNAc
# Summary of the method: as §1
# [28] = biological target: Gal(b1-4)GlcNAc(b1-3)Gal(b1-4)GlcNAc(b1-6)[Gal(b1-3)]GalNAc
# Summary of the method: as §1
# GalNAc(b1-3)GlcNAc = biological target: GalNAc(b1-3)GlcNAc
# Summary of the method: as §1
# GalNAc3S(b1-4)GlcNAc3S = biological target: GalNAc3S(b1-4)GlcNAc3S
# Summary of the method: as §1
# [29] = biological target: GlcNAc(b1-2)Gal(b1-3)GalNAc
# Summary of the method: as §1
# [30] = biological target: GlcNAc(b1-2)Man(a1-3)[GlcNAc(b1-2)Man(a1-6)]Man(b1-4)GlcNAc(b1-4)GlcNAc
# Summary of the method: as §1
# [31] = biological target: GlcNAc(b1-2)[GlcNAc(b1-4)]Man(a1-3)[GlcNAc(b1-2)Man(a1-6)]Man(b1-4)GlcNAc(b1-4)GlcNAc
# Summary of the method: as §1
# [32] = biological target: GlcNAc(b1-3)Gal(b1-4)GlcNAc
# Summary of the method: as §1
# [33] = biological target: GlcNAc(b1-3)Gal(b1-4)GlcNAc(b1-3)Gal(b1-4)GlcNAc(b1-2)Man(a1-3)[GlcNAc(b1-3)Gal(b1-4)GlcNAc(b1-3)Gal(b1-4)GlcNAc(b1-2)Man(a1-6)]Man(b1-4)GlcNAc(b1-4)GlcNAc
# Summary of the method: as §1
# [34] = biological target: GlcNAc(b1-3)Gal(b1-4)GlcNAc(b1-6)[GlcNAc(b1-3)Gal(b1-3)]GalNAc
# Summary of the method: as §1
# Kdn(a2-3)Gal(b1-3)GalNAc = biological target: Kdn(a2-3)Gal(b1-3)GalNAc
# Summary of the method: as §1
# Kdn(a2-3)Gal(b1-3)GlcNAc = biological target: Kdn(a2-3)Gal(b1-3)GlcNAc
# Summary of the method: as §1
# [35] = biological target: Man(a1-2)Man(a1-3)[Man(a1-6)]Man(a1-6)[Man(a1-2)Man(a1-3)]Man(b1-4)GlcNAc(b1-4)GlcNAc
# Summary of the method: as §1
# [36] = biological target: Man(a1-2)Man(a1-6)[Man(a1-3)]Man(a1-6)[Man(a1-2)Man(a1-2)Man(a1-3)]Man(b1-4)GlcNAc(b1-4)GlcNAc
# Summary of the method: as §1
# [37] = biological target: Man(a1-3)[Man(a1-6)]Man(a1-6)[Man(a1-2)Man(a1-3)]Man(b1-4)GlcNAc(b1-4)GlcNAc
# Summary of the method: as §1
# [38] = biological target: Man(a1-3)[Man(a1-6)]Man(a1-6)[Man(a1-3)]Man(b1-4)GlcNAc(b1-4)GlcNAc
# Summary of the method: as §1
# [39] = biological target: Man(a1-3)[Man(a1-6)]Man(b1-4)GlcNAc(b1-4)GlcNAc
# Summary of the method: as §1
# [40] = biological target: Man(a1-3)[Man(a1-6)]Man(b1-4)GlcNAc(b1-4)[Fuc(a1-6)]GlcNAc
# Summary of the method: as §1
# [41] = biological target: Neu5Ac(a2-3)Gal(b1-3)GlcNAc(b1-2)Man
# Summary of the method: as §1
# [42] = biological target: Neu5Ac(a2-3)Gal(b1-3)GlcNAc(b1-3)GalNAc
# Summary of the method: as §1
# [43] = biological target: Neu5Ac(a2-3)Gal(b1-3)GlcNAc(b1-4)Gal(b1-4)Glc
# Summary of the method: as §1
# [44] = biological target: Neu5Ac(a2-3)Gal(b1-4)GlcNAc(b1-3)Gal
# Summary of the method: as §1
# [45] = biological target: Neu5Ac(a2-3)Gal(b1-4)[Fuc(a1-3)]GlcNAc(b1-3)Gal
# Summary of the method: as §1
# [46] = biological target: Neu5Ac(a2-3)Gal(b1-4)[Fuc(a1-3)]GlcNAc(b1-3)GalNAc
# Summary of the method: as §1
# [47] = biological target: Neu5Ac(a2-3)[GalNAc(b1-4)]Gal(b1-4)GlcNAc
# Summary of the method: as §1
# Neu5Ac(a2-6)Gal(b1-4)Glc = biological target: Neu5Ac(a2-6)Gal(b1-4)Glc
# Summary of the method: as §1
# [48] = biological target: Neu5Ac(a2-6)Gal(b1-4)GlcNAc(b1-2)Man(a1-6)[Man(a1-3)]Man(b1-4)GlcNAc(b1-4)GlcNAc
# Summary of the method: as §1
# [49] = biological target: Neu5Ac(a2-8)Neu5Ac(a2-3)Gal(b1-3)GalNAc(b1-4)[Neu5Ac(a2-3)]Gal(b1-4)Glc
# Summary of the method: as §1
binder,measurement,setting,value
B1,glycan array binding signal (z-score),[1],-0.184
same,glycan array binding signal (z-score),[2],-0.187
same,glycan array binding signal (z-score),[3],-0.276
same,glycan array binding signal (z-score),[4],-0.163
same,glycan array binding signal (z-score),[5],-0.191
same,glycan array binding signal (z-score),[6],-0.194
same,glycan array binding signal (z-score),[7],-0.248
same,glycan array binding signal (z-score),[8],-0.081
same,glycan array binding signal (z-score),[9],-0.205
same,glycan array binding signal (z-score),[10],-0.2
same,glycan array binding signal (z-score),[11],-0.27
same,glycan array binding signal (z-score),[12],-0.163
same,glycan array binding signal (z-score),[13],-0.183
same,glycan array binding signal (z-score),[14],-0.16
same,glycan array binding signal (z-score),[15],-0.28
same,glycan array binding signal (z-score),[16],-0.176
same,glycan array binding signal (z-score),[17],-0.216
same,glycan array binding signal (z-score),[18],2.38
same,glycan array binding signal (z-score),Gal(b1-2)Gal,-0.142
same,glycan array binding signal (z-score),[19],-0.179
same,glycan array binding signal (z-score),[20],-0.218
same,glycan array binding signal (z-score),[21],-0.191
same,glycan array binding signal (z-score),[22],-0.179
same,glycan array binding signal (z-score),[23],-0.199
same,glycan array binding signal (z-score),[24],1.37
same,glycan array binding signal (z-score),[25],5.65
same,glycan array binding signal (z-score),[26],1.53
same,glycan array binding signal (z-score),[27],0.18
same,glycan array binding signal (z-score),[28],-0.172
same,glycan array binding signal (z-score),GalNAc(b1-3)GlcNAc,-0.242
same,glycan array binding signal (z-score),GalNAc3S(b1-4)GlcNAc3S,-0.189
same,glycan array binding signal (z-score),[29],-0.206
same,glycan array binding signal (z-score),[30],3.13
same,glycan array binding signal (z-score),[31],-0.179
same,glycan array binding signal (z-score),[32],-0.186
same,glycan array binding signal (z-score),[33],0.555
same,glycan array binding signal (z-score),[34],-0.224
same,glycan array binding signal (z-score),Kdn(a2-3)Gal(b1-3)GalNAc,-0.167
same,glycan array binding signal (z-score),Kdn(a2-3)Gal(b1-3)GlcNAc,-0.204
same,glycan array binding signal (z-score),[35],1.35
same,glycan array binding signal (z-score),[36],1.51
same,glycan array binding signal (z-score),[37],4.8
same,glycan array binding signal (z-score),[38],4.45
same,glycan array binding signal (z-score),[39],12.5
same,glycan array binding signal (z-score),[40],1.44
same,glycan array binding signal (z-score),[41],-0.31
same,glycan array binding signal (z-score),[42],-0.195
same,glycan array binding signal (z-score),[43],-0.24
same,glycan array binding signal (z-score),[44],-0.196
same,glycan array binding signal (z-score),[45],-0.179
same,glycan array binding signal (z-score),[46],-0.145
same,glycan array binding signal (z-score),[47],-0.207
same,glycan array binding signal (z-score),Neu5Ac(a2-6)Gal(b1-4)Glc,-0.21
same,glycan array binding signal (z-score),[48],3.61
same,glycan array binding signal (z-score),[49],-0.153
